KinaseGlo FLuc = blocks Kinase-Glo luciferase, a counter-screen artifact. Q27757. Kinase-Glo luciferase, ATP luminescence, 8 min. Potency, µM (top dose mostly 38.3 µM), most hits filed as inhibitors. 0.28% of 200,000 active; note: nearly all actives have a fitted effect of over 60% in size
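Light output from Kinase-Glo luciferase with luciferin and 10 uM ATP in 50 mM imidazole pH 7.2, KCl, MgCl2, Tween 20, BSA; compound pin-delivered, 8-min ambient incubation, then luminescence read.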
NPC1 prom act = activators of NPC1 promoter; 2.4% of 320,000 active; Potency, µM (highest dose often 9.22 µM), most hits filed as activators; Huh7 NPC1 promoter luciferase reporter, 24 h; note: nearly all actives have a fitted effect of over 60% in size
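Cells: Huh7 expressing luciferase under the NPC1 promoter, 1500/well. Seeded 2 h, compound added, incubated 24 h at 37 °C. Luciferase reagent, 10 min ambient, then luminescence.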
FLuc counter = counter-screen for miR-21 project: firefly luciferase inhibitors or activators. 6.9% of 360,000 active. Potency, µM (highest dose often 57.5 µM), hits mostly inhibitors. purified FLuc, Km substrates, luminescence inhibition; note: nearly all actives have a fitted effect of over 55% in size
Target sequence (P08659 whole entry, looked up): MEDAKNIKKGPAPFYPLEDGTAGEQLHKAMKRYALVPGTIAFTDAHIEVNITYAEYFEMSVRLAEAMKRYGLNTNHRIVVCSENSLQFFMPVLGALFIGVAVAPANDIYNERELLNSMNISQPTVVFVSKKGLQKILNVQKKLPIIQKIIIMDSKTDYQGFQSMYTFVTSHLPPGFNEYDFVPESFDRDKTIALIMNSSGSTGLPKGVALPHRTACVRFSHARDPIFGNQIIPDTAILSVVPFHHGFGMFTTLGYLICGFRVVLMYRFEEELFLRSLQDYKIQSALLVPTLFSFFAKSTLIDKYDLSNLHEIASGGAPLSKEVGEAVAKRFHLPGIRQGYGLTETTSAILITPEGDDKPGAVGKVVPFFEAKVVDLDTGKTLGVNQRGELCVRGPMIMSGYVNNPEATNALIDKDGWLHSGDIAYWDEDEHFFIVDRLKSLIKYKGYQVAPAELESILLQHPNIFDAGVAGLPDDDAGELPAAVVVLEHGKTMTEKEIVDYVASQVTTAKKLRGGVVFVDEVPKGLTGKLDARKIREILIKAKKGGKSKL
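Purified P. pyralis luciferase (10nM final) with 10uM D-luciferin and 10uM ATP (Km levels) in 50mM Tris acetate pH 7.5, 10mM Mg acetate, 0.01% Tween-20, 0.05% BSA; qHTS 6-point titration, ~60 µM downward; luminescence read.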
SMN2 splice up = enhancers of SMN2 splice variant expression | HEK293 SMN2-luciferase splicing reporter, luminescence, 30-36 h | Potency, µM (doses to about 46.1 µM), hits mostly activators | 2.8% of 210,000 active | AID 1458; note: nearly all actives have a fitted effect of over 55% in size
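qHTS luciferase splicing reporter: luminescence rises when SMN2 exon 7 is included in transfected HEK293 cells. Compound exposure lasted 30-36 h at 37C, with 4.5 mM final sodium butyrate as control, followed by a ONE-Glo read.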
Rab9 prom act = activates the Rab9 promoter. 2.8% of 320,000 active. Huh7 Rab9 promoter-luciferase reporter, luminescence, 24 h. Potency, µM (top dose mostly 9.22 µM), most hits filed as activators; note: nearly all actives have a fitted effect of over 60% in size
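Promoter activation is measured as luciferase luminescence in Huh7 cells stably transfected with a Rab9 promoter–luciferase construct, following 24 h compound exposure at 37 °C and 10 min reagent incubation at ambient temperature.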
Large screens that a line does not name were inactive; ! = a repeat was not active. Compounds with a hit are over-represented: about 7.3% of the library has one in this group of screens. Calls come from the whole dose curve; as a rule, active = well fitted curve in the direction sought with a large enough effect; inconclusive = small, poorly fitted or top-dose-only effect, or another doubt; inactive = no such curve, though single readings can be large; an effect the other way counts as inactive or inconclusive.

Cc1ccc(S(=O)(=O)c2cnc(SCC(=O)Nc3ccc4c(c3)OCCO4)[nH]c2=O)cc1Cl	FLuc counter 11µM (no result: KinaseGlo FLuc, NPC1 prom act, SMN2 splice up, Rab9 prom act)
O=C(NCCc1cccs1)c1ccc(Cn2c(SCc3ccccc3)nc3cccnc32)cc1	FLuc counter 2.7µM (no result: KinaseGlo FLuc, NPC1 prom act, SMN2 splice up, Rab9 prom act)
COc1cccc(NC(=O)CSc2ncc(S(=O)(=O)c3ccc(C)c(C)c3)c(=O)[nH]2)c1	FLuc counter inconclusive (no result: KinaseGlo FLuc, NPC1 prom act, Rab9 prom act)
Cc1ccc(C)c(OCc2cc(C(=O)N3CC[C@H](O)C3)no2)c1	FLuc counter 12µM, Rab9 prom act 2.5µM (no result: KinaseGlo FLuc, SMN2 splice up)
CC(C)CCn1cnc2c(sc3nc4c(cc32)CSC(C)(C)C4)c1=O	NPC1 prom act 1µM, FLuc counter 0.6µM, Rab9 prom act 0.63µM
COc1ccc(Br)cc1C(=O)Nc1cccc2ccc(C)nc12	none (no result: KinaseGlo FLuc, NPC1 prom act, Rab9 prom act)
O=C(NCCCc1ccccc1)c1cccs1	NPC1 prom act inconclusive, FLuc counter inconclusive
COc1ccc2[nH]c3c(c2c1)CCn1c-3nc2ccccc2c1=O	NPC1 prom act 0.2µM, FLuc counter 0.48µM, SMN2 splice up 1.6µM, Rab9 prom act 0.25µM
O=C(Nc1ccc(Cl)c(Cl)c1)N(Cc1c[nH]c2ccccc12)C1CCCCC1	none (no result: KinaseGlo FLuc, NPC1 prom act, Rab9 prom act)
Cc1c(C(=O)O)cccc1-c1ccc(/C=C2/NC(=O)N(c3ccccc3)C2=O)o1	NPC1 prom act inconclusive, FLuc counter 9.5µM, Rab9 prom act 1µM (no result: SMN2 splice up)
O=C(N/N=C/c1cccs1)c1cc(-c2ccncc2)nc2ccccc12	FLuc counter inconclusive
Cc1cc(NCc2ccccn2)n2ncc(-c3ccccc3)c2n1	NPC1 prom act 0.501µM, FLuc counter 4.26µM, Rab9 prom act inconclusive (no result: KinaseGlo FLuc, SMN2 splice up)
CCOC(=O)c1[nH]c(C)c(C(=O)NCCC2=CCCCC2)c1C	Rab9 prom act inconclusive
CCOc1ccc(OCC)c(NC(=O)c2cnn(-c3ccc(F)cc3)c2-n2cccc2)c1	none (no result: KinaseGlo FLuc, NPC1 prom act, SMN2 splice up, Rab9 prom act)
CCCCN(CC)CCNC(=O)Cn1cnc2sc(C)c(S(=O)(=O)N3CCN(c4ccccc4OC)CC3)c2c1=O	none (no result: KinaseGlo FLuc, NPC1 prom act, Rab9 prom act)
CCc1ccc(S(=O)(=O)c2cn(Cc3ccccc3)c3cc(F)c(F)cc3c2=O)cc1	none (no result: KinaseGlo FLuc, NPC1 prom act, Rab9 prom act)
CCCn1c(CNC(=O)c2cccs2)nc2ccccc21	none
CCN(C(=O)c1cc2ccccc2oc1=O)c1ccccc1	NPC1 prom act inconclusive, FLuc counter 9.5µM, Rab9 prom act inconclusive
C=CCSc1nc2ccccc2c(=O)[nH]1	none
CN(C)c1ccc(C(C#N)c2ccc(Cl)cc2)nn1 (configuration not stated)	none
O=C(c1cc(-c2ccccc2Cl)on1)N1CCCC1	NPC1 prom act inconclusive, FLuc counter 1.2µM, Rab9 prom act inconclusive (no result: KinaseGlo FLuc, SMN2 splice up)
Cc1c(C(=O)O)cccc1-c1ccc(/C=C2\SC(=O)NC2=O)o1	FLuc counter 5.4µM (no result: KinaseGlo FLuc, SMN2 splice up)
Cc1ccc(Oc2ccc(NC(=O)c3ccco3)cc2)cc1	NPC1 prom act 3.2µM, FLuc counter 27µM, Rab9 prom act inconclusive
Cn1c(N)c(C(=O)N/N=C/c2ccccc2)sc1=S	none (no result: KinaseGlo FLuc, SMN2 splice up)
O=C(NCc1ccc(F)cc1)c1cccs1	none (no result: KinaseGlo FLuc, SMN2 splice up)
CC(C)(C)C1CCc2c(C(=O)N/N=C/c3cccs3)csc2C1 (configuration not stated)	NPC1 prom act inconclusive, FLuc counter 5.36µM, SMN2 splice up 14.1µM, Rab9 prom act inconclusive
CC(NC(=O)c1ccccc1)(C(=O)O)C(=O)O	none (no result: NPC1 prom act, FLuc counter, Rab9 prom act)
CC(=O)c1c(C)[nH]c(C(=O)NCCC2=CCCCC2)c1C	NPC1 prom act 3.5µM, FLuc counter 12µM, SMN2 splice up inconclusive, Rab9 prom act inconclusive
COc1cccc(Nc2nc3ccc(C(=O)c4ccccc4)cc3n3c(C)nnc23)c1	none (no result: KinaseGlo FLuc, NPC1 prom act, Rab9 prom act)
CC(C)CCn1c(C(C)O)nc2ccccc21 (configuration not stated)	none
Cc1cccnc1Nc1nc(-c2ccc(O)cc2)cs1	NPC1 prom act inconclusive, FLuc counter 6.7µM, SMN2 splice up 25µM, Rab9 prom act 3.5µM
CCCOC1CCCN(C(=O)c2cc(COc3c(F)cccc3F)on2)C1 (configuration not stated)	NPC1 prom act 2.8µM, FLuc counter 12µM, Rab9 prom act 2.2µM (no result: KinaseGlo FLuc, SMN2 splice up)
O=C(Oc1ccccc1)c1cc2ccccc2oc1=O	FLuc counter 15µM
CC(=O)c1ccc(NC(=S)NCCc2cccc(Cl)c2)cc1	NPC1 prom act inconclusive, SMN2 splice up 13µM, Rab9 prom act 2.8µM
CC(C)C[C@@H](CC(=O)N[C@@H](CCC(=O)O)CC(=O)O)NC(=O)[C@@H]1CNCC[C@H]1NC(=O)C[C@H](CCCN)NC(=O)C[C@H](Cc1ccccc1)NC(=O)[C@@H]1CCCC[C@H]1N	none (no result: NPC1 prom act, FLuc counter, Rab9 prom act)
O=C(/C=C/c1ccccc1)OCc1cncs1	FLuc counter 27µM, Rab9 prom act inconclusive
COC(=O)c1ccc(Cl)cc1NC(=O)NC(C)c1c(-n2cccc2)sc(C)c1C (configuration not stated)	none (no result: KinaseGlo FLuc, NPC1 prom act, Rab9 prom act)
Clc1cccc(Cl)c1Cn1ccc(C2CC2)n1	NPC1 prom act inconclusive, FLuc counter 12µM, SMN2 splice up inconclusive, Rab9 prom act 3.2µM
